Legend:
Assay in all cases: log2 ratio of Biotin-Ahx-Ub-VS probe labelling (fragment/DMSO); higher = less target engagement (more negative = stronger competition), active = hit call of the paper (q ≤ 0.05, log2 ratio ≤ -1)
Details in all cases: compound concentration: 200 uM; treatment time: 3 h
[1] = molecular target: USP34 (UniProt Q70CQ2)
In short: (§1)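 Labelled DUBs from HEK293T lysate were NeutrAvidin-enriched, digested with LysC and trypsin, and run by diaPASEF LC-MS/MS. Before that, each 495 µg sample in Tris/CHAPS/IGEPAL buffer with protease inhibitors was treated in triplicate with fragment at 200 µM or vehicle for 3 h, then with Biotin-Ahx-Ub-VS at 0.5 µM final for 1 h. Values are average log2 ratios of fragment over vehicle by unpaired t-test, based on global-median-normalised Spectronaut label-free quantities from proteins with ≥2 unique peptides.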

[2] = molecular target: T1, USP36 (UniProt Q9P275)
T1 sequence (whole entry): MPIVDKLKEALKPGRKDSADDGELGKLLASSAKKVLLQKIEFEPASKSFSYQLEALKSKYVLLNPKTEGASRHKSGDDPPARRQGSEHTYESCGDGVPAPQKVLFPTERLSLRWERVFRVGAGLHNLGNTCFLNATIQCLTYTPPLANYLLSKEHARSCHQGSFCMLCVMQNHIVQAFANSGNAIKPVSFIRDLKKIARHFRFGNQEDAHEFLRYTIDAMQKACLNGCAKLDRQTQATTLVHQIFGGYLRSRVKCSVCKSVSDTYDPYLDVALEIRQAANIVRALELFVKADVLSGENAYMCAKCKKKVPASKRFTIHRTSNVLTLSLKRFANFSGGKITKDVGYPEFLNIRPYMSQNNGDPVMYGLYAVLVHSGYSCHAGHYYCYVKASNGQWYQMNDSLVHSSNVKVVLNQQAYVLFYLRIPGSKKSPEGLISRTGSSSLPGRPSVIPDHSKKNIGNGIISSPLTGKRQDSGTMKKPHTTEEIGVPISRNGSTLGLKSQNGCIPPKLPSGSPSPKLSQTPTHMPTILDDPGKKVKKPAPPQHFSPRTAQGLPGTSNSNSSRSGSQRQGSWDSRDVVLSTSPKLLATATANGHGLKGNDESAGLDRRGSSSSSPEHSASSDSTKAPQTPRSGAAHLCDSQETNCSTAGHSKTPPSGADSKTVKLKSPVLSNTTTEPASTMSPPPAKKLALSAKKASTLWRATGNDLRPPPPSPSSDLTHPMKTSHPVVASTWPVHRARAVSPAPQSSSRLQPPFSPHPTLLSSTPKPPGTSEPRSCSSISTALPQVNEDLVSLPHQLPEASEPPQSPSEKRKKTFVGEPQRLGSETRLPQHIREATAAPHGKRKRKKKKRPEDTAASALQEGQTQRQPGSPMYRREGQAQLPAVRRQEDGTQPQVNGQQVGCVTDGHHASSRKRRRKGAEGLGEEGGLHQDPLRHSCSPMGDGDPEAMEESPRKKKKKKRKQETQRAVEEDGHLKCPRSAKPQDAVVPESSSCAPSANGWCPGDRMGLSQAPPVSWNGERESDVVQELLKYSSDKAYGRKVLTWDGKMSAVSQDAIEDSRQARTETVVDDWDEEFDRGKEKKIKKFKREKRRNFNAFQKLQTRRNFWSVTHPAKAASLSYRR
In short: as §1

[3] = molecular target: T2, USP38 (UniProt Q8NB14)
T2 sequence (whole entry): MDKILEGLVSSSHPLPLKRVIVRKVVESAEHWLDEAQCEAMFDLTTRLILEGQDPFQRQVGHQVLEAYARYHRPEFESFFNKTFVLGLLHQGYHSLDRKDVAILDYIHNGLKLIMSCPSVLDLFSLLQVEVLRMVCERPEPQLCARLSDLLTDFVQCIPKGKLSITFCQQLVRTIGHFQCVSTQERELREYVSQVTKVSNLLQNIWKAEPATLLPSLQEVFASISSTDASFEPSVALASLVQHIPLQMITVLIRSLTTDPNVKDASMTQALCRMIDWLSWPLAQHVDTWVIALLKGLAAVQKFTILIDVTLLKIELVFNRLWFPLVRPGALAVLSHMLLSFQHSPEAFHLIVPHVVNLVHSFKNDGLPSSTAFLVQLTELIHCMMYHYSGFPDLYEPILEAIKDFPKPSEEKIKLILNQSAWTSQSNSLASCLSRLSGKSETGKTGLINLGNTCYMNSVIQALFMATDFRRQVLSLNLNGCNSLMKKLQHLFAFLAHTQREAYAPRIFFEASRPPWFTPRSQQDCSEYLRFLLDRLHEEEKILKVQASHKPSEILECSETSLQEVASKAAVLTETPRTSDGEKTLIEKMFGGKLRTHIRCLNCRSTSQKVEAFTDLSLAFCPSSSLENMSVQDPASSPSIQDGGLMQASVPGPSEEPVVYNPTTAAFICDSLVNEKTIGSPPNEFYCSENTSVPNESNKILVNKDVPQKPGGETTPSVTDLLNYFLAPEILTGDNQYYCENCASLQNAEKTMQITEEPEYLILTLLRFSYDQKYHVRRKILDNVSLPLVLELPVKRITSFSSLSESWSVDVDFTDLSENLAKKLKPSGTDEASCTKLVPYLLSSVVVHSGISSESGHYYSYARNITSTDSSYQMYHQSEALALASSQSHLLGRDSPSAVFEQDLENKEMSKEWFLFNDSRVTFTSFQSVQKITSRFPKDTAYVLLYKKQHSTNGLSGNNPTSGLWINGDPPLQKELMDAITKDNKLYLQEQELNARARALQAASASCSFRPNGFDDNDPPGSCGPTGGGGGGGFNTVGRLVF
In short: as §1

[4] = molecular target: T3, USP39 (UniProt Q53GS9)
T3 sequence (whole entry): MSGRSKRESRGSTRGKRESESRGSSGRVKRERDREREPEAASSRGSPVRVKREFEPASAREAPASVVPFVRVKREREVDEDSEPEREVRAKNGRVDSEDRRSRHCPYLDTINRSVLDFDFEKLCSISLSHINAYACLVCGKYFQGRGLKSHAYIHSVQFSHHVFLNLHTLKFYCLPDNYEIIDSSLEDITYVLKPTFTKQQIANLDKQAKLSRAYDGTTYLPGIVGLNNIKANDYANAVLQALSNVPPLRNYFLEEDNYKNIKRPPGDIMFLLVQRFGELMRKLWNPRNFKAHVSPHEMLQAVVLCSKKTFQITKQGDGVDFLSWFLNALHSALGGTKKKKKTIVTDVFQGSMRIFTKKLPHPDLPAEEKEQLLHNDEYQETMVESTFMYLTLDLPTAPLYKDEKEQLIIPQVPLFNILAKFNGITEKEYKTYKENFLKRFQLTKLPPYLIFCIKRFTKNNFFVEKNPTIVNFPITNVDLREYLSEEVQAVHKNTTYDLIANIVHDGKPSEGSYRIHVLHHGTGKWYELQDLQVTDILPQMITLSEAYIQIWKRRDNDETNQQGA
In short: as §1

[5] = molecular target: T4, USP4 (UniProt Q13107)
T4 sequence (whole entry): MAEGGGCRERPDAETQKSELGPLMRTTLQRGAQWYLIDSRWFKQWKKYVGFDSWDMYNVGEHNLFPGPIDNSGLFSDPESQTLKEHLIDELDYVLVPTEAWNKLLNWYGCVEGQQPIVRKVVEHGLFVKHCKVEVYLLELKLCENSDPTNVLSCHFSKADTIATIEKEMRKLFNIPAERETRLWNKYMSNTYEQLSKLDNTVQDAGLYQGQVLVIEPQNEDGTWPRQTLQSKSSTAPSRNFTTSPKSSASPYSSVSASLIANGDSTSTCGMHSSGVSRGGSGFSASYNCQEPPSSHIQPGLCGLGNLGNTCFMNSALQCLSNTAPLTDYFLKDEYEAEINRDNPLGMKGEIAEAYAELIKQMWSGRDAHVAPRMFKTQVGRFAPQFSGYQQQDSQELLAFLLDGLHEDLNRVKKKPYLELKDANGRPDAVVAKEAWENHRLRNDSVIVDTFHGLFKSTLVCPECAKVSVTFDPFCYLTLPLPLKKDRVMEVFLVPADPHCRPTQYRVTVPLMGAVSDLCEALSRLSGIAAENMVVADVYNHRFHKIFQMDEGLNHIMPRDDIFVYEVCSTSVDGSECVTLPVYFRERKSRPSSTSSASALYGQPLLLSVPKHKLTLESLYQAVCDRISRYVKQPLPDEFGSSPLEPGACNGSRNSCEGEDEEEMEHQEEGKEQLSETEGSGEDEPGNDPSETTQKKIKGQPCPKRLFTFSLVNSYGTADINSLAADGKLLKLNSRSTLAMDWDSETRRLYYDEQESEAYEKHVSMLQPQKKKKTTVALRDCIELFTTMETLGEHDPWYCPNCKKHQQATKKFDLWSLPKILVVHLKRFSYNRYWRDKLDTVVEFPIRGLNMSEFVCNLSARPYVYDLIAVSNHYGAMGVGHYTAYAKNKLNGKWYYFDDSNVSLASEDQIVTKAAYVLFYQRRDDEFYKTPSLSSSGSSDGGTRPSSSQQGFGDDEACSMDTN
In short: as §1

Measured: log2 ratio of Biotin-Ahx-Ub-VS probe labelling

USP34, sequence (Q70CQ2 whole entry, the tested form may be a part): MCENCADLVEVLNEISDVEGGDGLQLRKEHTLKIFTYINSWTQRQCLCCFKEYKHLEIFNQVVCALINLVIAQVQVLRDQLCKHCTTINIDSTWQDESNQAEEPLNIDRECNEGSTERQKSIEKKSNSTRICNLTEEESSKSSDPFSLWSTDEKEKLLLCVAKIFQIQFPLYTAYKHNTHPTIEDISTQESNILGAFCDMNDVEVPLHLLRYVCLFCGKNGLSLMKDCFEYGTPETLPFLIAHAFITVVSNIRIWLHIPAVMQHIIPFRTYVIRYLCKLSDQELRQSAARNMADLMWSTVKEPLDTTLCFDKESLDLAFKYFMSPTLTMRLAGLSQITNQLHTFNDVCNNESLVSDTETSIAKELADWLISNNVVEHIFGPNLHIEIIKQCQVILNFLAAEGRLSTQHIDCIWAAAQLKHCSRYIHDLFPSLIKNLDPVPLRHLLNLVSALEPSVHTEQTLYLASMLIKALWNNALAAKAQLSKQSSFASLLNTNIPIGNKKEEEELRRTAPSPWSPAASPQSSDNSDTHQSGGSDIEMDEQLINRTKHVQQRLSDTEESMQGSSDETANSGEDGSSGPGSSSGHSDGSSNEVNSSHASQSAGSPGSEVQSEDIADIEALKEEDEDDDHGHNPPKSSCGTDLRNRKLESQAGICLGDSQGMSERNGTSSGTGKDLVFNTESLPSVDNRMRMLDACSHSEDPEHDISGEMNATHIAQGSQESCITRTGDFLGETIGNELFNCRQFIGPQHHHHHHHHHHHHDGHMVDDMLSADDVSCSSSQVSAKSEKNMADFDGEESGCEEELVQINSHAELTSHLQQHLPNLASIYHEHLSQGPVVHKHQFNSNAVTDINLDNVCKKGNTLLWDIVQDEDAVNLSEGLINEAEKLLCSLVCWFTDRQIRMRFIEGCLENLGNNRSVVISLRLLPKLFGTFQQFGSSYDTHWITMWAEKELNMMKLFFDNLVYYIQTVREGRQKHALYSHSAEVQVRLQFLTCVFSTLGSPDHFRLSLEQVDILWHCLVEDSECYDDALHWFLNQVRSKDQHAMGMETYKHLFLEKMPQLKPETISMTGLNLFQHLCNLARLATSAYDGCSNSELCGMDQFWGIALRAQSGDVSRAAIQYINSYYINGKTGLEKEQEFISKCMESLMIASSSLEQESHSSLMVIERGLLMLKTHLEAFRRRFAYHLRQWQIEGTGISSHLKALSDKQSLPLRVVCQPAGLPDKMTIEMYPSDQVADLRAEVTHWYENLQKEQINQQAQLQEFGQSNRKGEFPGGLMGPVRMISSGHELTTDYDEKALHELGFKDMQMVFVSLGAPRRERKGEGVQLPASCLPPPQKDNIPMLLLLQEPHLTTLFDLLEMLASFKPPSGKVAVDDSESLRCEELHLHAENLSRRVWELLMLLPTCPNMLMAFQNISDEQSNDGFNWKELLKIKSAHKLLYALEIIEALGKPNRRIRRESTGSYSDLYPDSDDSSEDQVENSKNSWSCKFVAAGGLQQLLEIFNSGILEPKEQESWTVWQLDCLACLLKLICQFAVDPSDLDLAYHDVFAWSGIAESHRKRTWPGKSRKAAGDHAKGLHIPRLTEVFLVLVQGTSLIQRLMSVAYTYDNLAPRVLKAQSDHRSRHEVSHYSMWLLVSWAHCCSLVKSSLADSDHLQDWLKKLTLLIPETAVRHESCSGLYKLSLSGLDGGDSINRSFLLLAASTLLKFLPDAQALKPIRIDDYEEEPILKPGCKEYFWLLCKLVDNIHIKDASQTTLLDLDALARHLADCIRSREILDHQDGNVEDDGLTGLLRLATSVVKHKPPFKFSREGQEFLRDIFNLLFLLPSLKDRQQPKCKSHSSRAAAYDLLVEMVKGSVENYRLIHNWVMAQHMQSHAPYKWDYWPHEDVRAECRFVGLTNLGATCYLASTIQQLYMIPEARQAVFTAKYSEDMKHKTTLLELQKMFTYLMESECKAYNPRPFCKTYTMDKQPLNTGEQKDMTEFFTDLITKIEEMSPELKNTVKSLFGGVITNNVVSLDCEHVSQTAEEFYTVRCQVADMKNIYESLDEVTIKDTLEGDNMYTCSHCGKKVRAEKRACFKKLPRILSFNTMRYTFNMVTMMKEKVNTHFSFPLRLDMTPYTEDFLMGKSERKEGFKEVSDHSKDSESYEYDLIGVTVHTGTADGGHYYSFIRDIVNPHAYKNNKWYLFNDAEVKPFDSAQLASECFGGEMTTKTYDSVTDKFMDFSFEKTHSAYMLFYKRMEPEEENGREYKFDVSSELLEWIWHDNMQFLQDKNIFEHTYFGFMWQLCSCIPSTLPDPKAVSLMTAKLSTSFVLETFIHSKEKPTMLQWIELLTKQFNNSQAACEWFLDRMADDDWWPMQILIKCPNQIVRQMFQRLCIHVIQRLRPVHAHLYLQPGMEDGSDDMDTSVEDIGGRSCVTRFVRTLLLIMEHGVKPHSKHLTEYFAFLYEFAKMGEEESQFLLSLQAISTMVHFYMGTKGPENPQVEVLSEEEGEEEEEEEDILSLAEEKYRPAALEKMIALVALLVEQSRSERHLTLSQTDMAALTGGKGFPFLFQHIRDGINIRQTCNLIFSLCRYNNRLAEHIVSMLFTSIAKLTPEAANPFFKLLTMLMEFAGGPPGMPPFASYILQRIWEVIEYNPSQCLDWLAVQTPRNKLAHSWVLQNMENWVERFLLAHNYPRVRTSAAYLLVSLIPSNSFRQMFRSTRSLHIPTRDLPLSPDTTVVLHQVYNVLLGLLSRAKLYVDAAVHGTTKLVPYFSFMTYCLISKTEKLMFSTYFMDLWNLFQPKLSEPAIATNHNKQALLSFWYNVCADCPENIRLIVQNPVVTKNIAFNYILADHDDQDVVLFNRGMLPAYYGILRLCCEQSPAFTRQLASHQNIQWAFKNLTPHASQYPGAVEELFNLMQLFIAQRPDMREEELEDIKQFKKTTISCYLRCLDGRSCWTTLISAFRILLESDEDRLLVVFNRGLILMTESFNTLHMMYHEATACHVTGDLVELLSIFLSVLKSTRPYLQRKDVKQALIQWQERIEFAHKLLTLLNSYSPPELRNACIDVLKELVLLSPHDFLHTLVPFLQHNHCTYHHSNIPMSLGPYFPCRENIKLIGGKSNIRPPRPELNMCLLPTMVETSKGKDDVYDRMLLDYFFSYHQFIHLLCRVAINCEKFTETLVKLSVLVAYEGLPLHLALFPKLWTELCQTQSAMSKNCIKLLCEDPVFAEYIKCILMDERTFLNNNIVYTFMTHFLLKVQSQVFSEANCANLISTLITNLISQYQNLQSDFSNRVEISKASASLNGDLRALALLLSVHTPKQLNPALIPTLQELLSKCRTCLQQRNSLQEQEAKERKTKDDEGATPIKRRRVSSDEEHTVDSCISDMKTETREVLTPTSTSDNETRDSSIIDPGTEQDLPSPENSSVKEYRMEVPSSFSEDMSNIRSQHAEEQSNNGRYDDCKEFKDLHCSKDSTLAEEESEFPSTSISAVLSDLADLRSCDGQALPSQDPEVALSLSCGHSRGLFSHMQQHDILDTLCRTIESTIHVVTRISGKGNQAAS

O=C(CCl)N1CCc2ccccc2C(O)C1 (stereo not given)
inactive: [1] -0.224 | [2] -0.441 | [3] -0.0535 | [4] 0.0381 | [5] -0.274
